Where “and” joins values, the source holds several entries; their conditions need not be identical. Identical values can stand only once. Results filed as inconclusive are left out. Calls of active or inactive are those of the source.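 How the source made its calls, unless noted: active means normalized viability below 100% at a tested concentration; inactive means the rest.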
How the values were obtained:
[1] = viability loss in pontine glioma line – cell-based, SU-DIPG-XVII, MIPE5.0, CellTiter-Glo, qHTS, dose response (AID 1347060; cut-off not given, nearly all actives have AC50 up to about 26 µM;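 on AC50: cells exposed to compound for 48 hours before viability readout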); conditions: CellTiter-Glo ATP luminescence
[2] = viability loss in pontine glioma line – cell-based, JHH-DIPG-1, MIPE4.0, CellTiter-Glo, qHTS, dose response (AID 1347062; cut-off not given, nearly all actives have AC50 up to about 27 µM;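 on AC50: cells exposed to compound for two days before readout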); conditions: JHH-DIPG-1 viability, CellTiter-Glo ATP luminescence
[3] = viability loss in pontine glioma line – cell-based, SU-DIPG-IV, MIPE4.0, CellTiter-Glo, qHTS, dose response (AID 1347063; cut-off not given, nearly all actives have AC50 up to about 30 µM;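 further: compound exposure lasted 48 hours before the viability readout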); conditions: CellTiter-Glo ATP luminescence
[4] = viability loss in pontine glioma line – cell-based, SU-DIPG-XIII, MIPE5.0, CellTiter-Glo, qHTS, dose response (AID 1347064; cut-off not given, nearly all actives have AC50 up to about 23 µM;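 on AC50: cells exposed to compound for 48 hours before the viability read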); conditions: CellTiter-Glo ATP luminescence
[5] = viability loss in pontine glioma line – cell-based, SU-DIPG-XXV, MIPE5.0, CellTiter-Glo, qHTS, dose response (AID 1347065; cut-off not given, nearly all actives have AC50 up to about 26 µM;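 further: cells exposed to compound for 48 hours before ATP readout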); conditions: CellTiter-Glo ATP luminescence
[6] = growth inhibition of DIPG cells – cell-based, MIPE4.0 library, CellTiter-Glo luminescence, qHTS (AID 1347066; cut-off not given, nearly all actives have AC50 up to about 30 µM;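 further: cells exposed to compound for 48 hours before readout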); conditions: SU-DIPG-VI viability, CellTiter-Glo ATP luminescence
[7] = JHH-DIPG-1 glioma cell viability, MIPE5.0 library, CellTiter-Glo luminescence, qHTS (AID 1347067; cut-off not given, nearly all actives have AC50 up to about 26 µM;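 further: cells exposed to compound for 48 hours before readout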); conditions: JHH-DIPG-1 glioma viability, CellTiter-Glo ATP luminescence
[8] = growth inhibition of DIPG cells – cell-based, MIPE5.0 library, qHTS (AID 1347068; cut-off not given, nearly all actives have IC50 up to about 30 µM;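 on IC50: cells exposed to compound for 48 hours before viability readout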); conditions: SU-DIPG-XXV viability
[9] = viability loss with induced miR-34 in A549 – imaging, A549 dox-inducible miR-34, nuclei and caspase counts, primary screen (AID 1347080;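 active means compounds whose cell count with miR-34 switched on is under 0.7 times the count with it off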); conditions: A549 miR-34 inducible, Hoechst nuclei count, 48 h
[10] = MELAS cybrid and Rieske KO viability enhancers – cell-based, MELAS cybrids, Rieske KO mouse fibroblasts, CellTiter-Glo, primary screen (AID 1508586;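 active means mean z-score across replicates of 1.96 or higher in either the MELAS or the Rieske mutant cell line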;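 further: z relative to plate mean and SD of compound and empty wells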); conditions: low glucose
[11] = compounds altering HSF1 focus formation in cells – imaging, Selleck Cancer Library (AID 1347162; in the data active means plate-normalised HSF1 focus index below about 0.46); conditions: human cells, HSF1 nuclear foci imaging, at 10 µM; SSMD: measured here: HSF1 foci SSMD mean; cell count: measured here: cell number; plate-normalised HSF1 focus index: stronger effect = lower value
[12] = drug combination growth inhibition, ovarian cancer – cell-based, oncology-focused library, rucaparib conditional, profiling panel (AID 1508598); conditions: patient-derived ovarian cancer cells, CellTiter-Glo viability, 144 h, stronger effect = lower value
[13] = stronger effect = lower value, cell number ratio, induced over uninduced
[14] = measured here: relative caspase fold change +Dox/-Dox
[15] = measured here: total cells with miR-34 induction, stronger effect = lower value
[16] = measured here: total cells without miR-34 induction
[17] = MELAS cybrid survival, CellTiter-Glo 48 h, stronger effect = higher value
[18] = Rieske KO mouse fibroblast survival, CellTiter-Glo 72 h
[19] = at 0.000305 µM, OCI-C5x cells, with rucaparib 10 µM, 100% = cells with rucaparib alone
[20] = at 0.000305 µM, OCI-C5x cells, without rucaparib
[21] = at 0.000305 µM, OCI-P5x cells, with rucaparib 20 µM, 100% = cells with rucaparib alone
[22] = at 0.000305 µM, OCI-P5x cells, without rucaparib
[23] = at 0.00122 µM, OCI-C5x cells, with rucaparib 10 µM, 100% = cells with rucaparib alone
[24] = at 0.00122 µM, OCI-C5x cells, without rucaparib
[25] = at 0.00122 µM, OCI-P5x cells, with rucaparib 20 µM, 100% = cells with rucaparib alone
[26] = at 0.00122 µM, OCI-P5x cells, without rucaparib
[27] = at 0.00488 µM, OCI-C5x cells, with rucaparib 10 µM, 100% = cells with rucaparib alone
[28] = at 0.00488 µM, OCI-C5x cells, without rucaparib
[29] = at 0.00488 µM, OCI-P5x cells, with rucaparib 20 µM, 100% = cells with rucaparib alone
[30] = at 0.00488 µM, OCI-P5x cells, without rucaparib
[31] = at 0.0195 µM, OCI-C5x cells, with rucaparib 10 µM, 100% = cells with rucaparib alone
[32] = at 0.0195 µM, OCI-C5x cells, without rucaparib
[33] = at 0.0195 µM, OCI-P5x cells, with rucaparib 20 µM, 100% = cells with rucaparib alone
[34] = at 0.0195 µM, OCI-P5x cells, without rucaparib
[35] = at 0.0781 µM, OCI-C5x cells, with rucaparib 10 µM, 100% = cells with rucaparib alone
[36] = at 0.0781 µM, OCI-C5x cells, without rucaparib
[37] = at 0.0781 µM, OCI-P5x cells, with rucaparib 20 µM, 100% = cells with rucaparib alone
[38] = at 0.0781 µM, OCI-P5x cells, without rucaparib
[39] = at 0.313 µM, OCI-C5x cells, with rucaparib 10 µM, 100% = cells with rucaparib alone
[40] = at 0.313 µM, OCI-C5x cells, without rucaparib
[41] = at 0.313 µM, OCI-P5x cells, with rucaparib 20 µM, 100% = cells with rucaparib alone
[42] = at 0.313 µM, OCI-P5x cells, without rucaparib
[43] = at 1.25 µM, OCI-C5x cells, with rucaparib 10 µM, 100% = cells with rucaparib alone
[44] = at 1.25 µM, OCI-C5x cells, without rucaparib
[45] = at 1.25 µM, OCI-P5x cells, with rucaparib 20 µM, 100% = cells with rucaparib alone
[46] = at 1.25 µM, OCI-P5x cells, without rucaparib
[47] = at 5 µM, OCI-C5x cells, with rucaparib 10 µM, 100% = cells with rucaparib alone
[48] = at 5 µM, OCI-C5x cells, without rucaparib
[49] = at 5 µM, OCI-P5x cells, with rucaparib 20 µM, 100% = cells with rucaparib alone
[50] = at 5 µM, OCI-P5x cells, without rucaparib

CCCCOc1ccc(C(=O)Nc2ccc(F)cc2F)cc1
0.589: z-score [10, 18]
10200: cell count [9, 16]
0.917: fold change [9, 14]
inactive: outcome [1] | outcome [2] | outcome [3] | outcome [4] | outcome [5] | outcome [6] | outcome [7] | outcome [8] | fold change [9, 13] 0.889 | z-score [10, 17] -0.373
9070: cell count [9, 15]

CC1=C(C(=O)Nc2cc3cn[nH]c3cc2F)C(c2ccc(Cl)cc2F)N=C(c2ccnc(Cl)c2)N1 (stereo not given)
active: AC50 [1] 13.2 µM | AC50 [5] 5.9 µM | AC50 [7] 16.6 µM

CC1(C)Cc2c(sc(NC(=S)NC(=O)c3ccccc3)c2C(=O)O)CO1
inactive: outcome [1] | outcome [2] | outcome [3] | outcome [4] | outcome [5] | outcome [6] | outcome [7] | outcome [8]

CCn1nnc2c(N3CCOCC3)nc(-c3ccc(NC(=O)Nc4ccc(C(=O)N5CCN(C)CC5)cc4)cc3)nc21
active: AC50 [1] 0.372 µM | AC50 [2] 0.469 µM | AC50 [3] 0.0148 µM | AC50 [4] 0.742 µM | AC50 [5] 0.372 µM | AC50 [6] 0.166 µM | AC50 [7] 0.934 µM | IC50 [8] 0.742 µM

Cc1nc(NC(=O)N2CCC[C@H]2C(N)=O)sc1-c1csc(C(C)(C)C)n1
active: AC50 [1] 11.8 µM | AC50 [2] 4.69 µM | AC50 [3] 2.96 µM | AC50 [4] 7.42 µM | AC50 [5] 4.68 µM | AC50 [6] 9.35 µM

CC(C)n1c(/C=C/[C@H](O)C[C@H](O)CC(=O)O)c(-c2ccc(F)cc2)c2ccccc21
active: AC50 [1] 8.33 µM
1670: cell count [9, 15]
inactive: outcome [6] | outcome [8] | fold change [9, 13] 1.07 | z-score [10, 17] -2.58
0.0762: z-score [10, 18]
1560: cell count [9, 16]
0.873: fold change [9, 14]

CNC(=O)c1cc(Oc2ccc(NC(=O)Nc3cc(C(C)(C)C)nn3-c3ccc4ncccc4c3)c(F)c2)ccn1
608: cell count [9, 15]
632: cell count [9, 16]
0.93: z-score [10, 18]
0.469: fold change [9, 14]
inactive: outcome [6] | fold change [9, 13] 0.963 | plate-normalised HSF1 focus index [11] 1.01 | viability [12, 19] 112% | viability [12, 20] 112% | viability [12, 21] 103% | viability [12, 22] 108% | viability [12, 23] 102% | viability [12, 24] 117% | viability [12, 25] 110% | viability [12, 26] 103% | viability [12, 27] 108% | viability [12, 28] 116% | viability [12, 29] 116% | viability [12, 30] 102% | viability [12, 31] 107% | viability [12, 32] 118% | viability [12, 33] 110% | viability [12, 35] 115% | viability [12, 36] 113% | viability [12, 37] 114% | viability [12, 40] 105% | viability [12, 41] 120%
0.0864: SSMD [11]
6970: cell count [11]
active: AC50 [1] 5.9 µM | AC50 [2] 7.43 µM | AC50 [3] 8.33 µM | AC50 [4] 0.0661 µM | AC50 [5] 9.34 µM | AC50 [7] 5.9 µM | IC50 [8] 20.9 µM | z-score [10, 17] 3.18 | viability [12, 34] 97.7% | viability [12, 38] 97.7% | viability [12, 39] 96.9% | viability [12, 42] 96.4% | viability [12, 43] 77.5% | viability [12, 44] 96.1% | viability [12, 45] 29.9% | viability [12, 46] 97.7% | viability [12, 47] 9.96% | viability [12, 48] 8.93% | viability [12, 49] 17.1% | viability [12, 50] 4.51%

Cc1ccc(Nc2cc(-c3cccc(N4C(=O)c5ccccc5C4=O)c3)ncn2)cc1NS(C)(=O)=O
active: AC50 [1] 20.9 µM | AC50 [3] 18.7 µM
inactive: outcome [2]

CC(C)(C)c1nc2c3cc[nH]c(=O)c3c3cc(F)ccc3c2[nH]1
active: AC50 [1] 16.6 µM | AC50 [5] 1.48 µM

COc1ccc(/C=C\c2cc(OC)c(OC)c(OC)c2)cc1O
inactive: outcome [3] | fold change [9, 13] 1.24 | plate-normalised HSF1 focus index [11] 1.05
0.749: SSMD [11]
active: AC50 [1] 0.00662 µM | AC50 [2] 0.00833 µM | AC50 [4] 0.0186 µM | AC50 [5] 0.0105 µM | AC50 [7] 0.0105 µM | IC50 [8] 0.0148 µM
0.571: fold change [9, 14]
1010: cell count [9, 16]
6590: cell count [11]
1250: cell count [9, 15]

CC(C)=CC[C@@H](O)C1=CC(=O)c2c(O)ccc(O)c2C1=O
1.65: z-score [10, 18]
active: AC50 [1] 20.9 µM | AC50 [2] 0.526 µM | AC50 [3] 2.96 µM | AC50 [4] 11.8 µM | AC50 [5] 10.5 µM | AC50 [6] 2.96 µM
inactive: fold change [9, 13] 1.09 and 1.03 | z-score [10, 17] -1.24
2290 and 4460: cell count [9, 15]
2110 and 4340: cell count [9, 16]
1.1 and 1.06: fold change [9, 14]

CC1(C)Cc2c(-c3ccccc3)c(-c3ccc(Cl)cc3)c(CC(=O)O)n2C1
5140: cell count [9, 15]
1.11: z-score [10, 18]
5520: cell count [9, 16]
1.58: fold change [9, 14]
inactive: outcome [2] | outcome [4] | outcome [8] | fold change [9, 13] 0.932 | z-score [10, 17] -0.384
active: AC50 [1] 26.3 µM | AC50 [3] 18.7 µM

COc1cc2nccc(Oc3ccc(NC(=O)NC4CC4)c(Cl)c3)c2cc1C(N)=O
5580: cell count [9, 15]
6600: cell count [11]
active: AC50 [1] 2.09 µM | AC50 [2] 2.35 µM | AC50 [3] 4.69 µM | AC50 [4] 4.68 µM | AC50 [5] 2.35 µM | viability [12, 49] 91.4% | viability [12, 50] 88.9%
2.76: SSMD [11]
6040: cell count [9, 16]
1.21: fold change [9, 14]
0.105: z-score [10, 18]
inactive: fold change [9, 13] 0.924 | plate-normalised HSF1 focus index [11] 1.14 | z-score [10, 17] -0.303 | viability [12, 19] 125% | viability [12, 20] 110% | viability [12, 21] 111% | viability [12, 22] 105% | viability [12, 23] 100% | viability [12, 24] 110% | viability [12, 25] 112% | viability [12, 26] 114% | viability [12, 27] 108% | viability [12, 28] 103% | viability [12, 29] 110% | viability [12, 30] 112% | viability [12, 31] 103% | viability [12, 32] 113% | viability [12, 33] 117% | viability [12, 34] 114% | viability [12, 35] 103% | viability [12, 36] 112% | viability [12, 37] 111% | viability [12, 38] 111% | viability [12, 39] 108% | viability [12, 40] 110% | viability [12, 41] 108% | viability [12, 42] 110% | viability [12, 43] 126% | viability [12, 44] 111% | viability [12, 45] 119% | viability [12, 46] 112% | viability [12, 47] 142% | viability [12, 48] 111%

Source: PubChem BioAssay
